Experimental data as given in the supplement of paper PMC11865577.
Counter-ions that a name gives are not always drawn.

Tests used:
Assay in all cases: normalised indicator fluorescence (fraction of RNA + indicator signal without compound); higher = less displacement of indicator (weaker competition)
Details in all cases: compound concentration: 5 uM, 30 min
[1] = tested on: hsa-mir-191 loop
How it was run: (§1)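 For the displacement screen, RNA and a TO-PRO-1 or TO-PRO-3 indicator were held in 20 mM phosphate pH 7.0 with 20 mM NaCl and 80 mM KCl in 96-well plates. After adding 0.25 μL of each 1 mM DMSO stock (about 5 uM final) and waiting 30 min, fluorescence was measured on an Infinite 200 PRO with excitation at 485 or 620 nm. Each value is the mean of two independent experiments, expressed as blank-subtracted indicator fluorescence relative to the no-compound RNA-plus-indicator signal.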

[2] = tested on: hsa-mir-21 loop
How it was run: as §1

[3] = tested on: hsa-mir-221 loop
How it was run: as §1

[4] = tested on: hsa-mir-374a loop
How it was run: as §1

[5] = tested on: hsa-mir-6850 loop
How it was run: as §1

[6] = indicator: TO-PRO-1 0.1 uM, RNA concentration: 0.1 uM
[7] = indicator: TO-PRO-3 0.5 uM, RNA concentration: 0.5 uM

| Compound | normalised indicator fluorescence [1, 6] | normalised indicator fluorescence [1, 7] | normalised indicator fluorescence [2, 6] | normalised indicator fluorescence [2, 7] | normalised indicator fluorescence [3, 6] | normalised indicator fluorescence [3, 7] | normalised indicator fluorescence [4, 6] | normalised indicator fluorescence [4, 7] | normalised indicator fluorescence [5, 6] | normalised indicator fluorescence [5, 7] |
| --- | --- | --- | --- | --- | --- | --- | --- | --- | --- | --- |
| COc1nc(-c2ccc3c(c2)OCO3)n(-c2ccc(NC(=O)CSc3ccccc3)cc2)n1 [SecinH3] | 1.09 | 1.02 | 0.961 | 1.2 | 1.02 | 1.1 | 1.01 | 1.12 | 1 | 0.992 |
| O=c1c(O)c(-c2cc(O)c(O)c(O)c2)oc2cc(O)cc(O)c12 [Myricetin] | 0.403 | 0.684 | 0.387 | 0.742 | 0.505 | 0.659 | 0.543 | 0.424 | 0.604 | 0.969 |
| Oc1ccc(-c2nc(-c3ccc(F)cc3)c(-c3ccncc3)[nH]2)cc1 | 1.1 | 1.04 | 0.993 | 1.03 | 1.08 | 1.13 | 1.09 | 1.2 | 0.999 | 1.04 |
| CCNC(=O)c1noc(-c2cc(Cl)c(O)cc2O)c1-c1ccc(OC)cc1 | 1.05 | 1.04 | 1.06 | 1.06 | 1.06 | 0.964 | 1.1 | 1.17 | 1.03 | 1.05 |
| CCc1oc2ccccc2c1C(=O)c1cc(Br)c(O)c(Br)c1 [Benzbromarone] | 0.976 | 1.01 | 0.927 | 1.05 | 1 | 1.09 | 1.16 | 1.34 | 0.95 | 1.04 |
| O=C(/C=C/C=C/c1ccc2c(c1)OCO2)N1CCCCC1 [Piperine] | 1.02 | 1.01 | 0.903 | 1.05 | 0.997 | 0.908 | 1.16 | 1.16 | 1.13 | 1.04 |
| C[S+]([O-])c1ccc(-c2nc(-c3ccc(F)cc3)c(-c3ccncc3)[nH]2)cc1 (stereo not given) | 0.969 | 1.02 | 1.05 | 1.02 | 1.01 | 1.05 | 1.07 | 1.04 | 1.08 | 1.04 |
| CN(C)CCCN1c2ccccc2CCc2ccc(Cl)cc21 [Clomipramine hydrochloride] | 1 | 1.1 | 0.961 | 0.987 | 1.07 | 1.01 | 1.14 | 1.02 | 0.864 | 1.08 |
| CC(=O)O[C@H]1C[C@@]2(C)[C@@H](C[C@@H](O)[C@H]3[C@@]4(C)CC[C@@H](O)[C@@H](C)[C@@H]4CC[C@@]32C)/C1=C(\CCC=C(C)C)C(=O)O [Fusidine] | 0.992 | 1.01 | 0.976 | 1.08 | 1.04 | 1.02 | 1.15 | 1.21 | 1.06 | 1.06 |
| O=c1cc(-c2ccccc2)oc2cc(O)c(O)c(O)c12 [Baicalein] | 0.599 | 0.956 | 0.653 | 0.944 | 0.767 | 0.926 | 0.88 | 0.91 | 0.918 | 1.05 |
| NC(=O)c1ccccc1Nc1ccnc(Nc2cccc(O)c2)n1 | 0.949 | 1.02 | 0.974 | 1.02 | 0.967 | 0.979 | 1.12 | 1.2 | 0.993 | 1.04 |
| O=C1c2c(O)cc(O)cc2OC(c2ccc(O)c(O)c2)C1O (stereo not given) [Taxifolin] | 0.994 | 1.06 | 0.976 | 1.05 | 1.05 | 1.11 | 1.13 | 1.15 | 0.944 | 1.08 |
| CC1(C)CC(=O)c2c(C(F)(F)F)nn(-c3ccc(C(N)=O)c(N[C@H]4CC[C@H](O)CC4)c3)c2C1 | 1.03 | 1.03 | 0.989 | 1.04 | 0.978 | 1.18 | 1.01 | 1.13 | 0.777 | 0.989 |
| CCOc1cc(C(=O)N2CCC(N3CCN(C)CC3)CC2)ccc1Nc1ncc2c(n1)N(C1CCCC1)c1ccccc1C(=O)N2C | 1.09 | 1.04 | 0.946 | 1.01 | 1.03 | 1.01 | 1.07 | 1.1 | 0.938 | 1 |
| COc1c(C)cnc(Cn2cnc3c(Cl)nc(N)nc32)c1C | 1.04 | 1.04 | 0.99 | 1.04 | 1.01 | 1.06 | 1.19 | 1.09 | 1.02 | 1.05 |
| COC(=O)C1=CC[C@@]23CC[C@@H]([C@@](C)(/C=C/C=C(\C)C(=O)O)OC2=O)[C@@]3(OC(C)=O)CC1 [Pseudolaric Acid B] | 1.02 | 0.949 | 1.02 | 0.979 | 0.969 | 0.93 | 0.998 | 1.19 | 1.03 | 1.03 |
| C[C@H]1Oc2cc(cnc2N)-c2c(nn(C)c2C#N)CN(C)C(=O)c2ccc(F)cc21 [Lorlatinib] | 0.997 | 1.03 | 1.05 | 1.03 | 0.999 | 1.02 | 1.08 | 1.26 | 1.14 | 1.05 |
| CN1CCN(c2ccc(C(=O)Nc3n[nH]c4ccc(Cc5cc(F)cc(F)c5)cc34)c(NC3CCOCC3)c2)CC1 [Entrectinib] | 1.11 | 1.04 | 1.04 | 1.04 | 1.04 | 1.18 | 1.09 | 1.56 | 1.01 | 1.03 |

| Compound | normalised indicator fluorescence [1, 6] | normalised indicator fluorescence [1, 7] | normalised indicator fluorescence [2, 6] | normalised indicator fluorescence [2, 7] | normalised indicator fluorescence [3, 6] | normalised indicator fluorescence [3, 7] | normalised indicator fluorescence [4, 6] | normalised indicator fluorescence [4, 7] | normalised indicator fluorescence [5, 6] | normalised indicator fluorescence [5, 7] |
| --- | --- | --- | --- | --- | --- | --- | --- | --- | --- | --- |
| Cc1c(F)cc(C(=O)NC2CC2)cc1-c1ccc(C(=O)NCC(C)(C)C)cn1 [Losmapimod] | 0.997 | 1.02 | 0.887 | 1.04 | 1.07 | 1.08 | 1.06 | 1.13 | 0.95 | 1.06 |
| COc1ccc(-c2nc(-c3cc(C(F)(F)F)cc(C(F)(F)F)c3)n(Cc3ccc(C(N)=O)cc3)c2-c2ccc(OC)cc2)cc1 [Apoptozole] | 0.992 | 1.01 | 1.01 | 1.03 | 1.05 | 1.21 | 1.06 | 1.36 | 0.966 | 0.976 |
| Cn1cc(-c2ccc3c(c2)CCN3C(=O)Cc2cccc(C(F)(F)F)c2)c2c(N)ncnc21 | 1.04 | 1.1 | 1.06 | 1.07 | 1.08 | 1.03 | 1.23 | 1.18 | 0.993 | 1.18 |
| COc1ccc(C2CC(=O)c3c(O)cc(OC4OC(COC5OC(C)C(O)C(O)C5O)C(O)C(O)C4O)cc3O2)cc1OC (stereo not given) [Methyl hesperidin] | 0.968 | 1.08 | 0.942 | 0.97 | 1.05 | 1.03 | 1.14 | 1.14 | 0.967 | 1.07 |
| CN(C)C[C@@H]1CCn2cc(c3ccccc32)C2=C(C(=O)NC2=O)c2cn(c3ccccc23)CCO1 [Ruboxistaurin hydrochloride] | 1.1 | 1.04 | 0.991 | 1.01 | 1 | 1.12 | 1.03 | 1.24 | 0.894 | 0.897 |
| COC(=O)c1ccc([C@H]2c3[nH]c4ccccc4c3C[C@H](C(=O)OC)N2C(=O)CCl)cc1 | 1.05 | 1 | 0.974 | 1.02 | 0.997 | 1.09 | 1.01 | 1.39 | 1.09 | 1.03 |
| O=c1c(O)c(-c2ccccc2)oc2cc(O)cc(O)c12 [Galangin] | 1.05 | 1.08 | 1 | 1.04 | 1.03 | 1.22 | 1.11 | 1.3 | 0.971 | 1.07 |
| Cc1oncc1C(=O)Nc1ccc(C(F)(F)F)cc1 [Leflunomide] | 0.986 | 0.97 | 0.91 | 1.03 | 1 | 1.11 | 1.11 | 1.36 | 0.838 | 1.01 |
| O=c1ccc2ccc(O)c(O)c2o1 [Daphnetin] | 1.01 | 0.873 | 1.09 | 0.941 | 0.91 | 0.965 | 1.09 | 1.03 | 1.19 | 0.881 |
| COC1=CC(=O)c2ccccc2C1=O [2-Methoxynaphthoquinone] | 1.01 | 1.03 | 0.993 | 1.05 | 1.06 | 1.06 | 1.14 | 1.19 | 0.946 | 1.07 |
| CN1CCN(c2nc(C3=C(c4c[nH]c5ccccc45)C(=O)NC3=O)c3ccccc3n2)CC1 [Sotrastaurin] | 0.995 | 1.01 | 1.13 | 1.04 | 1.03 | 0.999 | 1.19 | 1.3 | 0.954 | 0.996 |
| N#CC(c1ccnc(OCc2ccc(CN3CCOCC3)cc2)n1)c1nc2ccccc2s1 (stereo not given) | 1.03 | 0.659 | 1.14 | 0.839 | 1.37 | 0.837 | 1.26 | 0.694 | 0.827 | 0.505 |
| COc1ccc(-c2coc3cc(O)ccc3c2=O)cc1O [Calycosin] | 1.08 | 1.02 | 1 | 1.06 | 1.03 | 1.08 | 1.01 | 1.25 | 1.01 | 1.07 |
| NC(=O)N/N=C/c1ccc([N+](=O)[O-])o1 [Furacilin] | 1.06 | 1.02 | 0.909 | 1.06 | 1.14 | 1.03 | 1.15 | 1.16 | 0.927 | 1.04 |
| O=C(Nc1nc2ccc(NC(=O)C34CC5CC(CC(C5)C3)C4)cc2s1)c1ccccc1 | 1 | 1.02 | 0.991 | 1.02 | 1.14 | 1.05 | 1.1 | 1.06 | 0.997 | 0.982 |
| N=C(NCCCCCCNC(=N)NC(=N)Nc1ccc(Cl)cc1)NC(=N)Nc1ccc(Cl)cc1 [Chlorhexidine hydrochloride] | 1.01 | 0.962 | 0.896 | 1 | 1.01 | 0.981 | 1.06 | 1.05 | 0.906 | 1.04 |
| Oc1ccc(OC2CCCCO2)cc1 (stereo not given) [Deoxyarbutin] | 1.11 | 1.06 | 1.03 | 1.06 | 1.03 | 1.1 | 1.03 | 1.13 | 0.979 | 1 |
